Assay outcomes deposited in PubChem BioAssay by National Center for Advancing Translational Sciences (NCATS).
Compounds with a hit are over-represented: about 3.5% of the library has one in this group of screens.
RE007 growth inh: less growth of the S. pombe RE007 Vpr strain | S. pombe RE007 Vpr strain, BacTiter-Glo ATP luminescence, 24 h | Potency, µM (top dose mostly 92.2 µM), for the others: at the highest dose activity change, negative = less growth, hits mostly inhibitors | 360,000 compounds, 0.21% hits | AID 651644; active = well fitted falling curve with a large enough effect; inconclusive = small, poorly fitted or top-dose-only effect; inactive = no such curve, though single readings can be large or run the other way; note: % is set by controls: 0 for no effect and ±100 for the full control effect; nearly all actives have a fitted effect of over 50% in size
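Fission yeast RE007 carrying one integrated HIV-1 vpr copy, seeded at OD 0.01 in PMG+AL medium with 23 nL pinned compound. Grown 24 h at 30 degrees; viability read by BacTiter-Glo luminescence after 5 min.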
FBPA Giardia inh: blocks Giardia fructose-bisphosphate aldolase activity; Potency, µM (series often up to 59.6 µM), for inactives: at the top dose activity, negative = inhibition, most hits filed as inhibitors; 290,000 compounds, 0.71% hits; A8B2U2; purified Giardia FBPA; note: % is set by controls: 0 for no effect and ±100 for the full control effect; nearly all actives have a fitted effect of over 55% in size
Target sequence (A8B2U2 whole entry, looked up): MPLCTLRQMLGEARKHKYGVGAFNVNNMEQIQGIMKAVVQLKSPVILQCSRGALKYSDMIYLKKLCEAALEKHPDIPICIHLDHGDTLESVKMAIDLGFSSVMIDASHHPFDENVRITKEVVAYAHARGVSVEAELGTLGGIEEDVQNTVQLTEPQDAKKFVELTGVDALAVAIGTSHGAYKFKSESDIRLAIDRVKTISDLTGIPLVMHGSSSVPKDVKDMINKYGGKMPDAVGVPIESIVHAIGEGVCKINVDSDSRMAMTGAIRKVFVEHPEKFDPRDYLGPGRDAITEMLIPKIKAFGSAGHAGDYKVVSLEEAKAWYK
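Giardia FBPA (40 nM reagent) was preincubated 10 min at RT with compound (up to 57.5 uM final), then substrate plus GAPDH/TPI/NAD/arsenate coupling system with diaphorase/resazurin was added; resorufin fluorescence (525/598 nm) was read after 20 min.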
Sm TGR block: S. mansoni TGR enzyme inhibition. purified TGR, DTNB reduction, TNB absorbance 405 nm. Potency, µM (series often up to 114 µM), inactives show at the highest dose activity change, negative = inhibition, hits mostly inhibitors. 360,000 compounds, 3% hits. AID 485364; note: % is set by controls: 0 for no effect and ±100 for the full control effect; nearly all actives have a fitted effect of over 60% in size
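TGR 20 nM + NADPH 100 uM (dispensed conc.), cpd preinc 15 min RT; start with NADPH (500 uM addition) then DTNB (15 mM addition). Kinetic TNB absorbance, 405 nm filter. Four-parameter Hill fit across titration.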
TbPYK inhibitor: blocks Trypanosoma brucei pyruvate kinase; Q57TT1; TbPYK enzyme, Kinase-Glo Plus ATP luminescence, 45 min; Potency, µM (top dose mostly 76.8 µM), for the others: top-dose activity, negative = inhibition, most hits filed as inhibitors; 410,000 compounds, 0.12% hits; AID 624173; note: % is set by controls: 0 for no effect and ±100 for the full control effect; nearly all actives have a fitted effect of over 50% in size
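T. brucei PYK with substrate was exposed to pin-transferred compounds across a concentration series, then started with 130 uM ADP (final). After 45 min at room temperature, Kinase-Glo Plus luminescence was read, normalized and curve-fitted.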
LmPK inhibitor: blocks Leishmania mexicana pyruvate kinase activity; Q27686; 290,000 compounds, 0.37% hits; purified LmPK, Kinase-Glo ATP luminescence, 1 h; Potency, µM (titrated, usually from 57.5 µM), for the others: at the top dose activity change, negative = inhibition, actives largely listed as inhibitors; AID 1721; note: % is set by controls: 0 for no effect and ±100 for the full control effect
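0.1 nM LmPK, 0.5 mM PEP, 0.1 mM ADP; 50 mM imidazole pH 7.2, 7 mM MgCl2, 50 mM KCl; 1 h RT. Kinase-Glo luminescence readout, normalized to no-enzyme (full inhibition) and uninhibited wells.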
NS1 function inh: influenza NS1 inhibition; Potency, µM (doses to about 46.1 µM), without a hit: at the top dose activity, positive = more growth; 270,000 compounds, 0.4% hits; AID 2326; calls by dose curve; note: actives are rising curves; nearly all actives have a fitted effect of over 50% in size
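Recovery from NS1-induced slow growth read by OD600 in budding yeast switched to galactose assay medium (pH 6.0, -URA) at 1:100 dilution. Compound 23 nl per well; the matching strain lacking NS1 serves as control.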
* = called active by the depositor; [ ] = dose if it differs, or a comment. Unless noted, calls come from the whole dose curve; as a rule, active = well fitted curve in the direction sought with a large enough effect; inconclusive = small, poorly fitted or top-dose-only effect, or another doubt; inactive = no such curve, though single readings can be large; an effect the other way counts as inactive or inconclusive. Potency is the fitted concentration of half-maximal effect.

What do the screens show for `C=C(C)CNC(=S)Nc1cccc(S(=O)(=O)NC2=NCCC2)c1`?
RE007 growth inh: -2%; FBPA Giardia inh: -3%; Sm TGR block: 56µM*; TbPYK inhibitor: -5%; LmPK inhibitor: 4%; NS1 function inh: 2%

How did O=C(Nc1ccc2oc(-c3ccncc3)nc2c1)c1ccco1 do in these assays?
RE007 growth inh: -4%; FBPA Giardia inh: -5%; Sm TGR block: 35µM*; TbPYK inhibitor: -11%; LmPK inhibitor: 0%; NS1 function inh: -44%

How did O=C1CC(c2ccco2)CC2=C1C=Nc1ccccc1N2 (stereo not drawn) do in these assays?
RE007 growth inh: -2%; FBPA Giardia inh: 0%; Sm TGR block: 40µM*; TbPYK inhibitor: -10%; LmPK inhibitor: -1%; NS1 function inh: -31%

How did COc1ccccc1NC(=O)CSc1ncc2c(n1)-c1ccccc1N(Cc1ccccc1C)S2(=O)=O do in these assays?
Sm TGR block: 15%; TbPYK inhibitor: -7%

How did CCOC(=O)C1=C(Cc2ccc(F)cc2)C(=O)c2ccccc2C1=O do in these assays?
RE007 growth inh: inconclusive; FBPA Giardia inh: 1.8µM*; Sm TGR block: inconclusive; TbPYK inhibitor: inconclusive; LmPK inhibitor: inconclusive; NS1 function inh: -187%

What do the screens show for `CCOC(=O)C1=C(C)N=C2SC(C)C(=O)N2C1c1ccccc1` (stereo not drawn)?
RE007 growth inh: 5%; FBPA Giardia inh: -2%; Sm TGR block: -6%[57.1 µM]; TbPYK inhibitor: -3%; LmPK inhibitor: -4%; NS1 function inh: 7%

What do the screens show for `Clc1cc(NCc2cccs2)ccc1N1CCOCC1`?
RE007 growth inh: -19%; FBPA Giardia inh: inconclusive; Sm TGR block: 45µM*; TbPYK inhibitor: -10%; LmPK inhibitor: -3%; NS1 function inh: -46%

Results for CCOC(=O)c1ccc(NC(=O)C2CCCN(c3ccc(Sc4ccc(C)cc4)nn3)C2)cc1 (stereo not drawn) ?
Sm TGR block: 2%; TbPYK inhibitor: 6%

What do the screens show for `CCOC(=O)c1cc2c(=O)n3ccccc3nc2n(Cc2ccco2)c1=NC(=O)c1cccc(Br)c1`?
Sm TGR block: 2.2µM*; TbPYK inhibitor: -8%

Results for Cc1cccc(N2CCN(C(=O)CCS(=O)(=O)c3ccc4c(c3)CC(=O)N4C)CC2C)c1 (stereo not drawn) ?
Sm TGR block: 13µM*; TbPYK inhibitor: 5%

Results for CCOC(=O)c1cc2c(=O)n3ccccc3nc2n(Cc2ccco2)c1=NC(=O)c1c(F)cccc1Cl ?
Sm TGR block: 4µM*; TbPYK inhibitor: -1%

What do the screens show for `CCc1cc(=O)oc2c(C)c3c(cc12)CN(CCc1ccccc1OC)CO3`?
Sm TGR block: inconclusive; TbPYK inhibitor: 0%

How did CCc1nn(Cc2c(C)cc(C)cc2C)c(=O)c2cc3cc(C)ccc3n12 do in these assays?
Sm TGR block: -5%; TbPYK inhibitor: 1%

Results for Cn1c(=O)n(-c2ccc(F)c(Cl)c2)c(=O)c2sc3ccccc3c21 ?
Sm TGR block: 1%; TbPYK inhibitor: 6%

How did CN(C)c1ccc(-c2nnc3n(Cc4ccccc4)c(=O)c4ccccc4n23)cc1 do in these assays?
Sm TGR block: 2%; TbPYK inhibitor: -5%

Results for O=c1c(C(c2ccc(O)cc2)c2c(O)nc3n(c2=O)CCS3)c(O)nc2n1CCS2 ?
RE007 growth inh: -1%; FBPA Giardia inh: -13%; Sm TGR block: 10µM*; TbPYK inhibitor: inconclusive; LmPK inhibitor: 12%; NS1 function inh: 0%

How did COc1cc(-c2cc(OC)c3c(C)oc(C)c3c(=O)c2)ccc1OC(=O)c1ccccc1F do in these assays?
Sm TGR block: -1%; TbPYK inhibitor: inconclusive

How did COc1cccc(N2CCN(C(=O)c3cnn(-c4ccc(C)cc4C)c3C3CCN(C(=O)OC(C)(C)C)CC3)CC2)c1 do in these assays?
Sm TGR block: 5%; TbPYK inhibitor: -9%

How did CCCC1C2C(=O)N(c3ccccc3)C(=O)C2ON1c1ccccc1 (stereo not drawn) do in these assays?
RE007 growth inh: -9%; FBPA Giardia inh: 7%; Sm TGR block: 3%; TbPYK inhibitor: 1%; LmPK inhibitor: 2%; NS1 function inh: 6%

What do the screens show for `CC(=O)c1ccc(NC(=O)CSc2nc3c(=O)n(C)c(=O)n(C)c3n2C)cc1`?
Sm TGR block: -1%; TbPYK inhibitor: 3%

How did O=C1/C(=C/c2ccncc2)SC(=S)N1N1CCOCC1 do in these assays?
RE007 growth inh: 7%; FBPA Giardia inh: inconclusive; Sm TGR block: 0.89µM*; TbPYK inhibitor: -15%; LmPK inhibitor: 4%; NS1 function inh: 0%

What do the screens show for `CN1CCN(C(=O)C2=C[C@@H](c3csc4ccccc34)C[C@@H](OCCCCO)O2)CC1`?
RE007 growth inh: 1%; FBPA Giardia inh: -8%; Sm TGR block: 45µM*; TbPYK inhibitor: -4%; LmPK inhibitor: 1%; NS1 function inh: -2%

How did Cc1oc(-c2ccc(Cl)cc2)nc1CS(=O)CC(=O)NCCCN(C)C1CCCCC1 (stereo not drawn) do in these assays?
RE007 growth inh: -20%; FBPA Giardia inh: -7%; Sm TGR block: 0%; TbPYK inhibitor: 1%; LmPK inhibitor: 10%; NS1 function inh: 4%

What do the screens show for `Cc1ccc(S(=O)(=O)/N=C(\Sc2ccccc2)c2ccccc2)cc1`?
RE007 growth inh: -18%; FBPA Giardia inh: 3%; Sm TGR block: 7.9µM*; TbPYK inhibitor: -15%; LmPK inhibitor: -13%; NS1 function inh: 1%

Results for CN1CCC[C@@H]1c1cccnc1.O=C(O)c1ccccc1O.O=C([OH2+])c1ccccc1O.O=C([OH2+])c1ccccc1O.O=C([OH2+])c1ccccc1O.[Cu] ?
NS1 function inh: 0%

Results for COc1ccc(CNC(=O)c2cccc(N3CCCS3(=O)=O)c2)cc1OC ?
Sm TGR block: 4%; TbPYK inhibitor: 4%
